Results filed as inconclusive are left out. A call without a number means that no potency is given here. Active and inactive are the calls of the source. Unless noted, calls come from the whole dose curve; as a rule, active = well fitted curve in the direction sought with a large enough effect; inconclusive = small, poorly fitted or top-dose-only effect, or another doubt; inactive = no such curve, though single readings can be large; an effect the other way counts as inactive or inconclusive.
Experiments:
[1] = target: Cytochrome P450 3A4 (Homo sapiens) (UniProt P08684); assay: qHTS Assay for Inhibitors and Substrates of Cytochrome P450 3A4 (AID 884); note: nearly all actives have a fitted effect of over 50% in size; note: potency is the fitted concentration of half-maximal effect
Outline: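 Luminescent readout of luciferin produced by CYP3A4 (20 nM) dealkylation of Luciferin-PPXE, 25 uM (its KM). NADPH-driven reaction ran 60 min at RT after 10 min compound preincubation; data scaled to 57 uM ketoconazole as 100% inhibition.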

[2] = Confirmation and Secondary Assay for Modulators of Hemoglobin Beta Chain Splicing at IVS2 654 locus (AID 910);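 note: HeLa cells stably carrying EGFP split by mutant beta-globin IVS2-654 intron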
Outline: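 HeLa cells stably expressing EGFP interrupted by β-globin IVS2-654 intron, seeded overnight in Opti-MEM/2% FCS, then treated 2 days at 37 °C. Restored splicing read as total peak GFP intensity per well by laser scanning cytometry (488 nm excitation, 500–520 nm emission); 500 nM antisense PNA as control.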

[3] = Confirmation and Secondary Assay for Modulators of Hemoglobin Beta Chain Splicing at IVS2 705 locus (AID 930);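 note: GFP fluorescence per well restored by corrected splicing of the IVS2-705 intron in EGFP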; note: potency is the fitted concentration of half-maximal effect
Outline: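 Assay measures total GFP intensity per well in HeLa EGFP-705 cells after 2 days with compound; mis-splicing normally truncates EGFP, so fluorescence indicates corrected splicing.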

[4] = qHTS Assay for Lipid Storage Modulators (AID 1519; calls by dose curve); settings: Drosophila S3 cells, BODIPY lipid droplet/cell ratio, laser cytometry, cells loaded with oleic acid; for activity change, negative = inhibition: at 57.5 µM (top of the series)
Outline: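 Cells seeded at 5,000 per well were treated with compounds over a concentration series and loaded with oleic acid (400 uM, as added). Lipid droplet fluorescence (488 nm excitation, 500-530 nm channel) was read by laser-scanning cytometry and normalized to 20 uM Triacsin C.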

[5] = target: Ubiquitin carboxyl-terminal hydrolase 1 (Homo sapiens) (UniProt O94782); assay: Inhibitors of USP1/UAF1: Pilot qHTS (AID 504865); note: nearly all actives have a fitted effect of over 35% in size; note: potency is the fitted concentration of half-maximal effect;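 for activity change, negative = inhibition: rhodamine fluorescence freed from ubiquitin-rhodamine substrate followed over time; top concentration of the series differs between compounds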
Outline: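 Deubiquitinase activity followed as kinetic rhodamine fluorescence release from 150 nM Ub-Rho. 1 nM USP1/UAF1 with compound, after 15 min room-temperature preincubation, in HEPES pH 7.8 buffer containing TCEP, EDTA, BSA and Tween-20.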

[6] = target: Cytochrome P450 3A4 (Homo sapiens) (UniProt P08684); assay: qHTS Assay for Activators of Cytochrome P450 3A4 (AID 885); note: nearly all actives have a fitted effect of over 65% in size
Outline: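 Activators are scored by enhanced luminescence from CYP3A4 conversion of luciferin-PPXE (25uM, equal to KM) to luciferin, after 60 min at RT with an NADPH-regenerating system.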

[7] = measured here: cell count channel max response
[8] = measured here: lipid channel max response

Chain of Cytochrome P450 3A4 (Homo sapiens) (P08684 whole entry, looked up): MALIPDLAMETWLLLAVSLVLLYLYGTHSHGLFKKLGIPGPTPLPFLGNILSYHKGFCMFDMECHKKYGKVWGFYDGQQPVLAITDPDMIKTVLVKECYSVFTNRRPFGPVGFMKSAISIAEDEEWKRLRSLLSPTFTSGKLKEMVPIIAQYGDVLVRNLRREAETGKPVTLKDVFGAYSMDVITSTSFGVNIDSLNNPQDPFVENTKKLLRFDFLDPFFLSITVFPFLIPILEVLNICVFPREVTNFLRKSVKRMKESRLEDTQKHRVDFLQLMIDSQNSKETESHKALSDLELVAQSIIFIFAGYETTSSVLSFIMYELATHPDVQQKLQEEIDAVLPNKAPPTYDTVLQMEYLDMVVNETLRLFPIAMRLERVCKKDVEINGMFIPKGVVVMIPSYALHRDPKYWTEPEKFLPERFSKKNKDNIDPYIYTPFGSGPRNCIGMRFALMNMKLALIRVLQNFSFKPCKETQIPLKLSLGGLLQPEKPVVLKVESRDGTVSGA
Chain of Ubiquitin carboxyl-terminal hydrolase 1 (Homo sapiens) (O94782 whole entry, looked up): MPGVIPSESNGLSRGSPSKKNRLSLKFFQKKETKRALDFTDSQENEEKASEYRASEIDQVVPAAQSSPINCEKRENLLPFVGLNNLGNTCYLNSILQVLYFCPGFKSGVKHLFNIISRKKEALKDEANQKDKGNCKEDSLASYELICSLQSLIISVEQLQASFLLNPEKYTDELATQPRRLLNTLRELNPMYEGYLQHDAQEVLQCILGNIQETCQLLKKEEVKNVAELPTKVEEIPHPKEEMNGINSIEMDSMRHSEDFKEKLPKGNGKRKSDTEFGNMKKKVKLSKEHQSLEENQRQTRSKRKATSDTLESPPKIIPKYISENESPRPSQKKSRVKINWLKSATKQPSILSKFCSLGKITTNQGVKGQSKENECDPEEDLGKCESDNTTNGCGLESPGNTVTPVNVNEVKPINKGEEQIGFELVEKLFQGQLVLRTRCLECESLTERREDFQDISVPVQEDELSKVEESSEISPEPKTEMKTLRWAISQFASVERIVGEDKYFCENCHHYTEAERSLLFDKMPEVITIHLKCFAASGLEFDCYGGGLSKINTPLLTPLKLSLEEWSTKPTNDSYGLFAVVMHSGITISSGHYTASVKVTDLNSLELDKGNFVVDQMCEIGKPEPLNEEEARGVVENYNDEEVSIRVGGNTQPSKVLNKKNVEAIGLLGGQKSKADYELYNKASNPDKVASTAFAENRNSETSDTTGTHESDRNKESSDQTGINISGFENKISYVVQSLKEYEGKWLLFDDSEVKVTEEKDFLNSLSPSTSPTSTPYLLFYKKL

SMILES	Potency [1]	Potency [2]	Potency [3]	activity change, negative = inhibition [4]	max response [4, 7] [%]	max response [4, 8] [%]	Potency [5]	Potency [6]
NC(=O)c1ccc(N)nc1	inactive	inactive	inactive	2.67% (inactive)	16.6	22.3	inactive	
CC1C(=O)OC2CCN3CC=C(COC(=O)[C@](C)(O)[C@]1(C)O)C23 (stereo partly drawn)	inactive	inactive	inactive	5.81% (inactive)	-2.74	4.32	inactive	
CC(=O)OC1CC(OC(C)=O)[C@]2(C)C(CC(OC(C)=O)[C@]3(C)C2CC[C@@]2(C)C(c4ccoc4)C[C@H]4O[C@]432)C1(C)C (stereo partly drawn)	inactive	inactive	inactive	6.91% (inactive)	9.38	19.4	inactive	
COc1cc(C2c3cc4c(c(O)c3CC3COC(=O)C32)OCO4)cc(OC)c1OC (stereo not drawn)	1 µM (active)	inactive	inactive	3.6% (inactive)	11.9	14.5	inactive	inactive
Cc1[nH]c2ccccc2c1CN(C)C	12.6 µM (active)	inactive	inactive	11.5% (inactive)	9.14	21.3	inactive	inactive
CC(N)[C@@H](O)c1ccccc1 (stereo partly drawn)	inactive	inactive	inactive	6.04% (inactive)	11.6	28.2	inactive	
CCC12C=CCN3CCC4(c5ccc(OC)cc5N(C)C4[C@@](O)(C(=O)OC)C1OC(C)=O)C32 (stereo partly drawn)		inactive	inactive	1.88% (inactive)	13.3	25	inactive	inactive
O=C(O)CCC1NCC2CC1CN1CCCCC21 (stereo not drawn)	inactive	inactive	inactive	2.61% (inactive)	3.62	5.45	inactive	
NCC(=O)c1ccccc1		inactive	inactive	8.66% (inactive)	23.8	35.4	inactive	inactive
CC1(C)C(O)CC(O)[C@]2(C)C1CC(O)[C@]1(C)C2CC[C@@]2(C)C(c3ccoc3)CC3OC312 (stereo partly drawn)		inactive	inactive	-10.5% (inactive)	-11.5	-19.8	inactive	inactive
CN1C2CC3CC1C(O3)C2O (stereo not drawn)	inactive	inactive	inactive	1.96% (inactive)	-4.71	-5.52	inactive	
CC1OC(O[C@@H]2C(O)CC(O[C@@H]3C(O)C[C@@H](OC4CC[C@]5(C)[C@H](CC[C@H]6[C@@H]5CC[C@]5(C)C(C7=CC(=O)OC7)C(O)C[C@@]65O)C4)OC3C)OC2C)CC(O)C1O (stereo partly drawn)	inactive		1 µM (active)	10.1% (inactive)	12.5	20.2	inactive	
COc1ccc2c(c1)[C@@]13CCCCC1[C@@H](C2)N(C)CC3 (stereo partly drawn)		inactive		7.37% (inactive)	4.27	15.7	inactive	
CC1(C)C(O)CC(=O)[C@]2(C)C1CC(=O)[C@]1(C)C2CC[C@@]2(C)C(c3ccoc3)OC(=O)C3O[C@@]321 (stereo partly drawn)		inactive	inactive	-3.35% (inactive)	16.1	14.7	inactive	inactive
CCC(N)C(O)c1ccc(O)c(O)c1 (stereo not drawn)	inactive	inactive	inactive	5.92% (inactive)	7.01	16.7	inactive	
CCOC(=O)C1C(C=C(C)C)C1(C)C (stereo not drawn)	inactive	inactive	inactive	2.84% (inactive)	-1.43	3.02	inactive	
COc1c(CC=C(C)C)c2c(c3oc(=O)c(-c4ccc(O)cc4)c(O)c13)C=CC(C)(C)O2		inactive	inactive	3.02% (inactive)	14.5	15.5	79.4 µM (active)	inactive
CC(=O)OC1C2C(OC(=O)Cc3ccccc3)C(C)CC2(OC(C)=O)C(=O)/C(C)=C/C2C(CC[C@@]13CO3)C2(C)C (stereo partly drawn)		inactive	inactive	-0.982% (inactive)	-2.07	-2.51	inactive	inactive
Cc1c(O)c(O)cc2c1CC=C1[C@]3(C)CC[C@]4(C)CC[C@@](C)(C(=O)O)CC4[C@]3(C)CC[C@]12C (stereo partly drawn)	inactive	inactive	inactive	-4.4% (inactive)	19.2	14.7	inactive	
CCN1C[C@@]2(OC(=O)c3ccccc3NC(C)=O)CCC(OC)[C@@]34C5CC6C(OC)C[C@@](O)(C(CC23)[C@@H]14)C5(O)C6OC (stereo partly drawn)	inactive	inactive	inactive	4.73% (inactive)	10.9	17	inactive	
COc1cc2c3cc1Oc1c(OC)c(OC)cc4c1C(Cc1cccc(c1)Oc1ccc(c(O)c1)CC3N(C)CC2)N(C)CC4 (stereo not drawn)	inactive	inactive	inactive	6.04% (inactive)	15.8	22.7	inactive	
N#C/C(=C\c1cccc(O)c1)C(=O)O	inactive	inactive	inactive	5.07% (inactive)	0.883	7.48	inactive	
Oc1ccc2c3c1OC1C(O)CC[C@]4(O)C(C2)N(CC2CCC2)CC[C@]314 (stereo partly drawn)		inactive		-5.68% (inactive)	13.5	9.11	inactive	

Reference: PubChem BioAssay (NCATS)
